Consider 27 compounds from PubChem BioAssay (NCI).

About 83,000 compounds went through this panel and 20% of them were active in at least one assay; those are over-represented in the sample as a whole.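 The endpoint reported here, percent growth, reads 100 for growth as untreated, 0 for no net growth and -100 for all cells dead.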 Activity calls are given as the source filed them. How the source made its calls: active means growth percent below 10; inactive means the rest.

The subject of this assay is MDA-MB-468 breast. The assay can be described thus: NCI-60 one-dose screen, 48 h (100 = growth as untreated, 0 = no growth, -100 = all killed). The following applies: 10 µM unless noted.
Take `CCN(CC)CCOc1cccc2c1C(=O)c1ccccc1C2=O`: the growth is 91.4% (inactive).

For `CC(=O)OC[C@H](O)[C@@]1(O)CC[C@H]2[C@@H]3CCC4=CC(=O)CC[C@]4(C)[C@H]3[C@@H](O)C[C@@]21C`, the growth was 112% (inactive).

With `CN(C)CCCN1c2ccccc2CCc2ccccc21`, the growth is 39.6% (inactive).

With `NC(=S)N/N=C/C(=O)O`, the growth was 37.7% (inactive).

In the case of `CN1CCN(c2ccc(/C=C/C(=O)c3ccc(O)cc3)cc2)CC1`, the growth was 89.5% (inactive).

`COc1cc(-c2ccc(NC(=O)NC3CC3)c(OC)c2)ccc1NC(=O)NC1CC1`: the growth is 88.8% (inactive).

With `C/C(=C\C(=N\N=C(N)N)c1ccc(Cl)cc1)c1ccc(Cl)cc1`, the growth is -92.9% (active).

For the compound `CC1(C)CC[C@]2(c3nnc(-c4ccncc4)o3)CC[C@H]3C(=CC[C@H]4[C@@]3(C)CC[C@H]3C(C)(C)C(=O)CC[C@]43C)[C@@H]2C1`, the growth was 62.2% (inactive).

Take `CC(C)C(=O)Nc1n[nH]c2cc(-c3cccc(NS(=O)(=O)C4CC4)c3)ccc12`: the growth is 21.6% (inactive).

For `Fc1ccc(Cc2ccc(F)cc2)cc1`, the growth is 104% (inactive).

Turning to `C/C(Cc1ccc(Cl)cc1)=C(\c1ccc(OCCN2CCCCCC2)cc1)c1ccc(OC(=O)C2CCCCC2)cc1`, the growth was 52.2% (inactive).

In the case of `O=C1C(=O)c2cc([N+](=O)[O-])ccc2-c2ccccc21`, the growth was -96.2% (active).

Consider `CCOC(=O)c1sc2ncnc(Nc3ccc4c(cnn4C(=O)Nc4ccc(C)c(Cl)c4)c3)c2c1C`, for which the growth was 95.1% (inactive).

Consider `COc1cc(/C=C/C(=O)c2nc3cc(F)ccc3nc2C)cc(OC)c1OC`, for which the growth was 23.6% (inactive).

Consider `CCN(CC)CCNc1ncnc2c1cnn2-c1ccc(Cl)cc1`, for which the growth was 57.6% (inactive).

On to `COc1cc2c(cc1OC)-c1ccc3cc4c(cc3c1N(CCCn1ccnc1)C2)OCO4`, for which the growth was -63.7% (active).

For the compound `CCOC(=O)c1ccoc1`, the growth was 95.7% (inactive).

Regarding `NS(=O)(=O)c1cc(Br)c2c(c1)S(=O)(=O)NCN2`, the growth is 126% (inactive).

With `Cn1cc(-c2nn3cc(-c4ccccc4)nc3s2)c2ccccc21`, the growth was 71.5% (inactive).

Consider `O=C(Nc1ccc(CN2CCOCC2)cc1)c1ccc(-c2cc(Cl)ccc2Cl)o1`, for which the growth was -56.1% (active).

On to `O=[N+]([O-])c1ccc(N/N=C/c2cccc3ccccc23)nc1`, for which the growth is 77.2% (inactive).

As for `ClC1=C(Cl)C(Cl)=C(Cl)C1=Cc1ccc(Cl)cc1`, the growth is 45.3% (inactive).

Consider `COc1ccc(-c2cc(-c3ccccc3)nc(SCCCCCCC(=O)NO)n2)cc1`, for which the growth was 64.1% (inactive).

Turning to `Cc1ccc2nc(NC(=O)CSc3nc(Nc4ccc([N+](=O)[O-])cc4)c(C#N)c(-c4ccccc4)n3)sc2c1`, the growth was 105% (inactive).

On to `COc1cc(/C=N\NC(=O)CN2CCN(c3cc4c(cc3F)c(=O)c(C(=O)N/N=C/c3ccc(O)c(OC)c3)cn4C3CC3)CC2)ccc1O`, for which the growth is -37.8% (active).

With `CCOC(=O)C1=C(C(=O)c2ccc(Br)cc2)C(c2ccc(Br)cc2)NC(=S)N1` (configuration not stated), the growth is 103% (inactive).

With `O=C(Nc1ccc(Cl)c(Cl)c1)Nc1c(Oc2ccc(Cl)c(Cl)c2)ccc(Cl)c1S(=O)(=O)O`, the growth was -5.92% (active).
